Bioassay records (PubChem)
L3MBTL1 inh = qHTS Assay for the Inhibitors of L3MBTL1; Lethal(3)malignant brain tumor-like protein 1 (Homo sapiens), Q9Y468; AlphaScreen L3MBTL1–H3K9me1 peptide binding; Potency, µM (titrated, usually from 57.1 µM), usual class: inhibitors; actives 0.66% (n = 230,000); AID 485360, 2010; also: nearly all actives have a fitted effect of over 60% in size
Target sequence (Q9Y468 whole entry, looked up): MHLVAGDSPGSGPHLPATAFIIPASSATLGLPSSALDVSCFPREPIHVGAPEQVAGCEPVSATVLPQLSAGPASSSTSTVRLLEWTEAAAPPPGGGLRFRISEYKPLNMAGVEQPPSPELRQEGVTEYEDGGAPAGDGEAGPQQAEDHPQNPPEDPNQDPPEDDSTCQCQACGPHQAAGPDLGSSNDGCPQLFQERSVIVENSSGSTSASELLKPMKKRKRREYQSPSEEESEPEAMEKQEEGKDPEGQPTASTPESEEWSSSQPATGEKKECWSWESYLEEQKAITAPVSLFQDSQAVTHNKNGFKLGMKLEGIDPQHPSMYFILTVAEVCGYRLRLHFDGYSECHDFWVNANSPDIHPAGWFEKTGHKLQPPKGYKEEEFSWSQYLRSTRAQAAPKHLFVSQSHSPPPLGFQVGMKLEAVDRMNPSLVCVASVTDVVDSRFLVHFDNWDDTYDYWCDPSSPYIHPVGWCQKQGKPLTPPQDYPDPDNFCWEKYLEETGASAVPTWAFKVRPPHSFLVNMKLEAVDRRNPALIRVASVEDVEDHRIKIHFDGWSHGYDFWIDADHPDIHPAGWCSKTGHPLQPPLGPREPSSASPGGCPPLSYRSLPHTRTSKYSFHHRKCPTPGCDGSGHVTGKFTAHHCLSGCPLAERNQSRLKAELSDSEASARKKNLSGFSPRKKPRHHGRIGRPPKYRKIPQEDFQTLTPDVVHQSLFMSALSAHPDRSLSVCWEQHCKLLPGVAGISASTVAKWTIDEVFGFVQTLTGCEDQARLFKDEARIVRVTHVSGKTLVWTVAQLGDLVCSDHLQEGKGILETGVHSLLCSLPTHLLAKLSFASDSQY
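AlphaScreen proximity signal between nickel-chelate acceptor and streptavidin donor beads (final 10 ug/mL) reports binding of 50 nM L3MBTL1 to 75 nM biotin-H3 K9me1 peptide; complex incubated with compounds 30 min at room temperature; cefsulodin titration as control.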
Sfp inh = qHTS Assay for Inhibitors of Bacillus subtilis Sfp phosphopantetheinyl transferase (PPTase). 4'-phosphopantetheinyl transferase ffp (Bacillus subtilis), Q9F4F7. Biochemical Sfp PPTase activity, qHTS. Potency, µM, actives largely listed as inhibitors. actives 3.5% (n = 310,000);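 also: the enzyme is Sfp with the accession as filed and its product quenches rhodamine fluorescence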
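With Hepes-Na pH 7.6 buffer containing 10 mM MgCl2, Sfp (15 nM) modified BHQ-2-YbbR (12.5 uM) using rhodamine-CoA (5 uM). Two reads 30 minutes apart at 525/598 nm yielded each well's rate.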
HP1b chromo inh = HTS for Inhibitors of HP1-beta Chromodomain Interactions with Methylated Histone Tails; actives 0.56% (n = 390,000); Chromobox protein homolog 1 (Homo sapiens), P83916; AID 540317, 2011; Potency, µM (highest dose often 114 µM), hits mostly inhibitors; AlphaScreen HP1-beta / biotin-H3K9me3 peptide binding; also: nearly all actives have a fitted effect of over 70% in size
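AlphaScreen: HP1-beta (50 nM) preformed 30 min with biotin-H3(1-18)K9me3 peptide (50 nM) in PBS pH 7.4, 0.01% Tween-20. Compound added for 30 min at RT, then streptavidin donor/nickel chelate acceptor beads (10 ug/mL) for 30 min.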
G9a block = qHTS Assay for Inhibitors of Histone Lysine Methyltransferase G9a | Histone-lysine N-methyltransferase EHMT2 (Homo sapiens), Q96KQ7 | G9a H3K9 monomethylation, AlphaScreen, 2 h | Potency, µM (series often up to 102 µM), actives largely listed as inhibitors | actives 8.8% (n = 350,000) | AID 504332, 2011; also: nearly all actives have a fitted effect of over 75% in size
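Chemiluminescent proximity detection of H3K9 monomethylation, read after 10 min bead incubation in the dark. Reaction: 20 nM G9a, 500 nM biotin-H3K9 peptide, 20 uM SAM cofactor, 2 h, room temperature, following 15 min enzyme-compound preincubation.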
BAZ2B block = qHTS Assay for Inhibitors of BAZ2B; Potency, µM (top dose mostly 114 µM), hits mostly inhibitors; Bromodomain adjacent to zinc finger domain protein 2B (Homo sapiens), Q9UIF8; AlphaScreen BAZ2B-H3K14Ac peptide displacement; actives 4.4% (n = 360,000); also: nearly all actives have a fitted effect of over 60% in size
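BAZ2B (50 nM) with biotin-H3(5-23)K14Ac peptide (50 nM) in PBS pH 7.4, 0.01% Tween-20, preformed 30 min, then compound 30 min at room temperature; top concentration 110uM. AlphaScreen streptavidin donor/nickel chelate acceptor beads (10 ug/mL final), 20 min dark, signal read.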
JMJD2A Tudor inh = qHTS Assay for Inhibitors of JMJD2A-Tudor Domain | Potency, µM (top dose mostly 114 µM), usual class: inhibitors | actives 4.4% (n = 390,000) | Lysine-specific demethylase 4A (Homo sapiens), O75164 | AlphaScreen JMJD2A-Tudor / H3K4me3 peptide binding; also: nearly all actives have a fitted effect of over 50% in size
Hits are given with their value; [ ] = another dose, or the depositor's remark. Most compounds without a hit are left out; they make up all but 12% or so of the library. Calls follow the shape of the dose curve; as a rule, active = well fitted curve in the direction sought with a large enough effect; inconclusive = small, poorly fitted or top-dose-only effect, or another doubt; inactive = no such curve, though single readings can be large; an effect the other way counts as inactive or inconclusive.

What do the screens show for `CN(Cc1ccccc1)c1ccc(-c2nc(-c3ccco3)no2)cc1[N+](=O)[O-]`?
HP1b chromo inh: inactive; G9a block: inactive; BAZ2B block: inactive; JMJD2A Tudor inh: inactive

Results for CCCn1c(-c2ccc(F)cc2)nc2c(NCC3CCN(C)CC3)nc(C)nc21 ?
Sfp inh: inactive

What do the screens show for `O=C(CCc1nc2cccnc2n1Cc1ccccc1)NCc1cccc(Cl)c1`?
HP1b chromo inh: inactive; G9a block: inactive; BAZ2B block: inactive; JMJD2A Tudor inh: inactive

What do the screens show for `COc1cc(Cl)c(C)cc1NC(=S)NN`?
L3MBTL1 inh: inactive; Sfp inh: 35.5µM; HP1b chromo inh: inactive; G9a block: 6.31µM; BAZ2B block: inactive; JMJD2A Tudor inh: inconclusive

What do the screens show for `Cc1cnc(CN2CCCC(C(=O)c3ccc4c5c(cccc35)CC4)C2)[nH]1` (stereo not drawn)?
L3MBTL1 inh: inactive; Sfp inh: inactive; HP1b chromo inh: inconclusive; G9a block: inconclusive; BAZ2B block: inconclusive; JMJD2A Tudor inh: 50.1µM

What do the screens show for `CCOc1ccc(-c2csc(/C(C#N)=C\c3ccc(O)c([N+](=O)[O-])c3)n2)cc1`?
L3MBTL1 inh: inconclusive; Sfp inh: 79.4µM; HP1b chromo inh: 35.5µM; G9a block: inconclusive; BAZ2B block: 7.08µM; JMJD2A Tudor inh: 22.4µM

What do the screens show for `COc1cc(OC)c(OC)cc1/C=C1\CC(C)C/C(=C\c2cc(OC)c(OC)cc2OC)C1=O` (stereo not drawn)?
Sfp inh: 45µM; HP1b chromo inh: inconclusive; G9a block: 32µM; BAZ2B block: 11µM; JMJD2A Tudor inh: 20µM

What do the screens show for `O=C(O)CCCCCN1C(=O)/C(=C/c2ccncc2)SC1=S`?
L3MBTL1 inh: inactive; Sfp inh: inactive; HP1b chromo inh: inactive; G9a block: 79µM; BAZ2B block: inactive; JMJD2A Tudor inh: inactive

Results for Cc1ccc2nc(CCl)[n+]([O-])c(-c3ccccc3)c2c1 ?
L3MBTL1 inh: inactive; Sfp inh: inactive; HP1b chromo inh: inactive; G9a block: inconclusive; BAZ2B block: inactive; JMJD2A Tudor inh: 18µM

How did O=C(C1CCCCN1S(=O)(=O)c1ccccc1)N1CCN(Cc2ccccc2)CC1 (stereo not drawn) do in these assays?
Sfp inh: inactive; HP1b chromo inh: inactive; G9a block: inconclusive; BAZ2B block: inactive; JMJD2A Tudor inh: inactive

What do the screens show for `CCCCC(c1nnnn1C(C)C)N1CCN(C(=O)c2ccco2)CC1` (stereo not drawn)?
Sfp inh: inactive; HP1b chromo inh: inactive; G9a block: 50.1µM; BAZ2B block: inactive; JMJD2A Tudor inh: inconclusive

What do the screens show for `CCc1nnc(NS(=O)(=O)c2ccc(N/C=C\C(=O)c3ccc(C)cc3)cc2)s1`?
L3MBTL1 inh: inactive; Sfp inh: inactive; HP1b chromo inh: inactive; G9a block: inactive; BAZ2B block: inconclusive; JMJD2A Tudor inh: inconclusive

Results for CCCCN(C)C(=O)CN1C(=O)CCn2nc(-c3cn(C)c4ccccc34)cc21 ?
HP1b chromo inh: inactive; G9a block: inactive; BAZ2B block: inactive; JMJD2A Tudor inh: inactive

How did COc1ccccc1C(C)Nc1ccc(S(=O)(=O)N2CCN(C)CC2)cc1[N+](=O)[O-] (stereo not drawn) do in these assays?
L3MBTL1 inh: inconclusive; HP1b chromo inh: inconclusive; G9a block: inconclusive; BAZ2B block: 39.8µM; JMJD2A Tudor inh: 35.5µM

What do the screens show for `Cc1ccccc1CSc1nc(-c2cccc(F)c2)nc2c1Cc1c(CO)cnc(C)c1O2`?
HP1b chromo inh: inactive; G9a block: inactive; BAZ2B block: inactive; JMJD2A Tudor inh: inactive

What do the screens show for `COc1ccc(NC(c2ccc(F)cc2)c2nnc(-c3ccccc3Cl)o2)cc1Cl` (stereo not drawn)?
HP1b chromo inh: inactive; G9a block: inconclusive; BAZ2B block: inconclusive; JMJD2A Tudor inh: inactive

How did Cc1ccc(OCc2n[nH]c(=S)n2C2CCCCC2)cc1 do in these assays?
Sfp inh: inactive; HP1b chromo inh: inactive; G9a block: 1.12µM; BAZ2B block: inactive; JMJD2A Tudor inh: 56.2µM

Results for CCCC(c1nnnn1CC1CCCO1)N1CCN(c2nc3ccccc3s2)CC1 (stereo not drawn) ?
L3MBTL1 inh: inactive; Sfp inh: inactive; HP1b chromo inh: inactive; G9a block: inactive; BAZ2B block: inactive; JMJD2A Tudor inh: inactive

Results for CCOC(=O)c1c(-c2cccs2)csc1NC(=O)c1ccncc1 ?
L3MBTL1 inh: inactive; Sfp inh: inactive; HP1b chromo inh: inactive; G9a block: inactive[2.33 µM]; BAZ2B block: inactive; JMJD2A Tudor inh: inactive

What do the screens show for `C#CCOCCOCCOCCNc1nc(N2CCN(C(=O)[C@H]([C@@H](C)CC)n3cc([C@@H](N)CC(C)C)nn3)CC2)nc(N2CCN(C(=O)[C@H](Cc3cc4ccccc4[nH]3)n3cc([C@@H](N)C(C)CC)nn3)CC2)n1` (stereo partly drawn)?
Sfp inh: inactive; G9a block: inactive[12.7 µM]; BAZ2B block: 50.1µM

How did CN(C(=O)C1=CC(c2ccc3c(c2)OCO3)=NS(=O)(=O)N1C)c1ccccc1 do in these assays?
HP1b chromo inh: inactive; G9a block: inconclusive; BAZ2B block: inactive; JMJD2A Tudor inh: inactive

Results for Cc1oc2c(c(C)cc3oc(=O)c(CC(=O)NCc4ccc(F)cc4)c(C)c32)c1C ?
HP1b chromo inh: inactive; G9a block: inactive; BAZ2B block: inactive; JMJD2A Tudor inh: inactive

How did COc1cc(CC(=O)OCC(=O)Nc2ccc(N3CCOCC3)cc2)cc(OC)c1OC do in these assays?
L3MBTL1 inh: inactive; Sfp inh: inactive; HP1b chromo inh: inactive; G9a block: inconclusive; BAZ2B block: inactive; JMJD2A Tudor inh: inactive

Results for CC(C)(C)OC(=O)NCc1nnc(-c2nc3ccccc3[nH]2)o1 ?
JMJD2A Tudor inh: inactive

Results for Cc1ccc(NC(=O)C2(c3ccccc3)CCOCC2)cc1 ?
L3MBTL1 inh: inactive; Sfp inh: inactive; HP1b chromo inh: inactive; G9a block: inactive; BAZ2B block: inactive; JMJD2A Tudor inh: 50µM

What do the screens show for `O=c1oc(-c2cccc([N+](=O)[O-])c2)nc2ccccc12`?
L3MBTL1 inh: inactive; Sfp inh: inactive; HP1b chromo inh: inactive; G9a block: 44.7µM; BAZ2B block: inactive; JMJD2A Tudor inh: inactive
